tim10-1 inh: growth inhibitors of tim10-1 mutant yeast, primary screen, luminescence, uHTS; inhibition, % at 20 µM; S. cerevisiae tim10-1 ts strain growth, BacTiter-Glo, 24 h; 330,000 compounds, 2.2% hits;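 active = inhibition of at least 40%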;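 also: mutant grown at 25 °C; 0% = DMSO wells with yeast and 100% = wells holding no yeast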
TIM10 inh: growth inhibitors of isogenic TIM10 control yeast, primary screen, counter-screen for tim10-1 yeast inhibitor project, luminescence, uHTS | AID 463195, 2010 | S. cerevisiae TIM10 strain growth, BacTiter-Glo luminescence, 24 h | 330,000 compounds, 1.4% hits | inhibition, % at 10 µM;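 active = inhibition of 40% or more at the single tested concentration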;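 also: wild-type TIM10 isogenic control strain grown at permissive 25 °C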
tim23-1 inh: growth inhibitors of tim23-1 mutant yeast, primary screen, luminescence, uHTS; S. cerevisiae tim23-1 growth, BacTiter-Glo luminescence, 24 h; inhibition, % at 20 µM; 330,000 compounds, 1.3% hits; AID 463212, 2010;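 active = growth inhibition of the mutant yeast at or above 50%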;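 also: temperature-sensitive mutant grown at 25 °C; plate controls were DMSO-treated mutant yeast for no effect and medium wells lacking yeast for full effect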
SKKanGAS inh: S. pyogenes SKKanGAS growth inhibitors in kanamycin, primary screen, streptokinase expression inhibitor project, SKKanGAS strain, BacTiter-Glo luminescence; 6 h; inhibition, % at 7.5 µM; 300,000 compounds, 1.3% hits;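 active = mean replicate score, as percent of positive control median, at least 50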;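 also: strain carries kanamycin resistance gene driven by streptokinase promoter and grows in 40 µg/ml kanamycin; loss of luminescence reflects streptokinase promoter inhibition or plain growth inhibition; 0% = median of DMSO wells and 100% = positive control at its reference dose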
PfHsp90 set2: growth inhibition of PfHsp90-expressing yeast, primary screen, antimalarial PfHsp90 inhibitor project, S. cerevisiae, BacTiter-Glo luminescence, single point, set 2. BacTiter-Glo ATP, 48 h; yeast lacking PDR1 and PDR3 efflux regulators. inhibition, % at 9.4 µM. 310,000 compounds, 0.32% hits;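 active = every replicate shows inhibition above about 80%, whatever the replicate mean, limit read from the data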;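 also: 0% = DMSO neutral controls and 100% = 20 µM radicicol positive controls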
V-ATPase pH: regulators of yeast V-ATPase proton pumping, primary screen, pHLuorin cytosolic pH fluorescence | 350,000 compounds, 0.37% hits | S. cerevisiae | response, % at 10 µM; in the data active = response mostly above about 7.3%, no sharp cut-off; inactive = mostly below about 5.4%; also: actives read high
tim10-1 conf: growth inhibitors of tim10-1 mutant yeast, confirmation, single concentration, luminescence, S. cerevisiae. 7,400 compounds, 56% hits. inhibition, % at 20 µM. AID 463213, 2010. S. cerevisiae tim10-1 ts strain growth, BacTiter-Glo, 24 h. shares compounds with tim10-1 inh;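 active = inhibition of yeast growth at or above a set limit in either of two repeat tests at 20 µM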;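 also: tim10-1 mutant grown at permissive 25 °C to find synthetic lethal compounds; 0% = DMSO yeast wells and 100% = medium wells without yeast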
tim10 confirm: growth inhibitors of wild-type TIM10 yeast, confirmation, counter-screen for tim10-1 synthetic lethality project, single concentration, luminescence, S. cerevisiae. inhibition, % at 10 µM. shares compounds with TIM10 inh. 4,600 compounds, 63% hits. S. cerevisiae tim10 strain growth, BacTiter-Glo luminescence, 24 h;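 active = inhibition of yeast growth at or above a set limit in either of two replicates at 10 µM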;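 also: this counterscreen used the strain with wild-type TIM10; 0% = yeast with DMSO and 100% = medium wells lacking yeast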
tim23-1 conf: tim23-1 mutant yeast growth inhibitors, confirmation, luminescence, single concentration | S. cerevisiae tim23-1 growth, BacTiter-Glo luminescence, 24 h | 4,400 compounds, 83% hits | shares compounds with tim23-1 inh | inhibition, % at 20 µM;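 active = inhibition above about 39% in either of two replicate wells at 20 µM, limit read from the data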;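 also: temperature-sensitive tim23-1 mutant grown at 25 °C; 0% = DMSO wells with yeast and 100% = medium wells without yeast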
The depositor's hits bear a star; nt = no result given. Most compounds without a hit are left out; they make up all but 4.6% or so of the library.

SMILES	tim10-1 inh	TIM10 inh	tim23-1 inh	SKKanGAS inh	PfHsp90 set2	V-ATPase pH	tim10-1 conf	tim10 confirm	tim23-1 conf
CCOC(=O)CC(=O)CSc1ccc2nnc(-c3cccc(F)c3)n2n1	25	23	13	12	15	-1	nt	nt	nt
COc1cc2ccccc2cc1C(=O)OCC(=O)N(CC(C)C)c1c(N)n(Cc2ccccc2)c(=O)[nH]c1=O	-6	6	5	-15	7	-1	nt	nt	nt
Clc1cccc(/C(Cc2nc3ccccc3[nH]2)=N\Nc2ccccc2)c1	46*	65*	59*	93*	8	-2	30	5	22
CCc1nc(SCC(=O)O)c2c3c(sc2n1)COC(C)(C)C3	11	-9	10	2	-2	-1	nt	nt	nt
Cc1cccc(C(=O)O/N=C(\N)c2cccc([N+](=O)[O-])c2)c1	74*	58*	53*	0	5	4	80*	49*	51*
CC(C)(C)C(=O)O/N=C(\N)Cc1ccc(-c2csnn2)cc1	75*	47*	51*	7	-4	-2	82*	52*	30
CN(C)c1ccc(N=Nc2ccc3ncccc3c2)cc1	nt	nt	nt	nt	nt	-1	nt	nt	nt
CCOC(=O)NN=C1c2ccccc2-c2ccccc21	19	11	35	-13	-39	-3	nt	nt	nt
Cc1noc(C)c1COC(=O)c1csc2c1CCC(C)C2 (stereo not drawn)	9	-6	21	nt	-13	2	nt	nt	nt
N#Cc1c([N+](=O)[O-])cc([N+](=O)[O-])cc1S(=O)(=O)Cc1ccccc1	62*	54*	67*	nt	-6	-1	61*	64*	87*
COc1ccc(Nc2nc(-c3ccccc3O)nc3ccccc23)cc1	46*	33	51*	22	-35	4	36*	nt	59*
O=C(NCCc1ccc(Cl)cc1)c1ccc2[nH]c(=O)c(=O)[nH]c2c1	20	-14	16	-2	-11	-2	nt	nt	nt
CCN1C(=O)/C(=C\c2ccc3c(c2)OCO3)C(C(=O)OC)=C1C	47*	56*	50	-8	nt	0	45*	43*	62*
CN1CCN(/N=C/c2ccc(N(c3ccccc3)c3ccccc3)cc2)CC1	50*	30	76*	10	-56	-2	-35	nt	38
COc1cccc(/C=N/NC(=O)NC23CC4CC(CC(C4)C2)C3)c1O	52*	42*	52*	97*	nt	2	17	39*	47*
O=C(CCSc1ccccc1Cl)Nc1cccc([N+](=O)[O-])c1	56*	52*	54*	-4	13	1	50*	29	62*
O=C1C(N2CCOCC2)=C(n2nnc3ccccc32)C(=O)c2ccccc21	64*	78*	83*	30	38	-3	60*	69*	89*
NNc1nc(-c2ccccc2Cl)nc2sc3c(c12)CCCC3	58*	30	63*	5	-5	-2	20	nt	55*
Cc1ccc(NC(=O)Cn2nnc(C(=O)NCc3ccc(Cl)cc3)c2N)cc1F	18	5	-7	-17	-17	-2	nt	nt	nt
COc1ccc(CNC(=O)COC(=O)c2ccc(OCC3CCCO3)cc2)cc1 (stereo not drawn)	4	0	1	nt	-10	0	nt	nt	nt
Clc1ccc(-c2n[nH]c3c2CCC3)cc1Cl	56*	49*	59*	88*	17	0	49*	57*	8
Cc1ccc(S(=O)(=O)Nc2cc(Cl)c(O)c3ncccc23)cc1	62*	45*	73*	79*	104*	1	29	49*	82*
Cc1ccc(C=C2C(Cl)=C(Cl)C(Cl)=C2Cl)cc1	64*	64*	74*	78*	nt	nt	78*	78*	53*
Cc1ccc(NC(=O)COCC(=O)Nc2ccc(F)cc2)cc1	7	8	17	-8	-13	3	nt	nt	nt
Cc1cccc(/C(N)=N/OC(=O)c2cccnc2)c1	38	37	35	5	-47	3	nt	nt	nt
SMILES	tim10-1 inh	TIM10 inh	tim23-1 inh	SKKanGAS inh	PfHsp90 set2	V-ATPase pH	tim10-1 conf	tim10 confirm	tim23-1 conf
Cc1ccc(C)c(OCCC(=O)Nc2cccc(S(=O)(=O)N3CCCCC3)c2)c1	17	18	20	nt	nt	1	nt	nt	nt
Cc1ccc(C2CN(C)C3(C(=O)Nc4ccccc43)C23COc2ccccc2C3=O)cc1 (stereo not drawn)	45*	29	53*	-19	-11	4	37*	nt	47*
O=C(COC(=O)/C=C/c1ccc(Cl)cc1Cl)NCC1CCCO1 (stereo not drawn)	13	4	19	nt	-19	0	nt	nt	nt
Cc1cc(C)c2[nH]c(O)c(N=NC(=S)NCC3CCCO3)c2c1 (stereo not drawn)	14	22	9	0	nt	-2	nt	nt	nt
CN1CCN(S(=O)(=O)c2ccc(SCCOc3ccccc3)nc2)CC1	48*	49*	57*	1	nt	0	52*	49*	46*
COc1ccc(CC(=O)NC(=S)Nc2cccc(C)c2)cc1	46*	47*	62*	-9	-3	1	29*	36*	46*
CN(C)c1ccc(/C=C(/C(=O)c2ccc(Cl)cc2Cl)n2cncn2)cc1	53*	51*	54*	5	-8	-3	41*	-26	56*
COc1ccccc1-c1nc2s/c(=C\c3cccs3)c(=O)n2n1	64*	57*	78*	22	-14	0	29	-18	76*
Fc1ccccc1/C=N/n1c(C2CCCCC2)n[nH]c1=S	43*	48*	65*	4	-16	2	35*	51*	61*
N#CCCN(CCCN1CCOCC1)CN1C(=O)c2ccccc2C1=O	nt	nt	nt	nt	nt	1	nt	nt	nt
CCN(CC)C1CC(=O)N(c2cccc(C)c2)C1=O (stereo not drawn)	59*	30	54*	-3	nt	nt	56*	nt	66*
c1ccc(Nc2nc(-c3ccccc3)nc3ccccc23)cc1	47*	27	65*	-4	-19	2	26	nt	49*
CC(C)CCOc1ccc(C(=O)NN2C(=O)NC3(CCCCC3)C2=O)cc1	-17	-4	-5	3	-2	1	nt	nt	nt

Assay outcomes deposited in PubChem by several laboratories.
